# From PubChem BioAssay AID588342 (National Center for Advancing Translational Sciences (NCATS), 2011)
# Screen size: about 360,000 compounds; about 25,000 (6.9%) were called active. Another 9% or so got no clear call; they are omitted. Calls follow the shape of the dose curve; as a rule, active = well fitted inhibition curve with a large enough effect; inconclusive = small, poorly fitted or top-dose-only effect; inactive = flat fitted curve, though single readings scatter. The sample as a whole holds a higher share of actives than the screen did.
# Biological target: Luciferin 4-monooxygenase (Photinus pyralis) (UniProt P08659)
# Sequence (P08659 whole entry, looked up): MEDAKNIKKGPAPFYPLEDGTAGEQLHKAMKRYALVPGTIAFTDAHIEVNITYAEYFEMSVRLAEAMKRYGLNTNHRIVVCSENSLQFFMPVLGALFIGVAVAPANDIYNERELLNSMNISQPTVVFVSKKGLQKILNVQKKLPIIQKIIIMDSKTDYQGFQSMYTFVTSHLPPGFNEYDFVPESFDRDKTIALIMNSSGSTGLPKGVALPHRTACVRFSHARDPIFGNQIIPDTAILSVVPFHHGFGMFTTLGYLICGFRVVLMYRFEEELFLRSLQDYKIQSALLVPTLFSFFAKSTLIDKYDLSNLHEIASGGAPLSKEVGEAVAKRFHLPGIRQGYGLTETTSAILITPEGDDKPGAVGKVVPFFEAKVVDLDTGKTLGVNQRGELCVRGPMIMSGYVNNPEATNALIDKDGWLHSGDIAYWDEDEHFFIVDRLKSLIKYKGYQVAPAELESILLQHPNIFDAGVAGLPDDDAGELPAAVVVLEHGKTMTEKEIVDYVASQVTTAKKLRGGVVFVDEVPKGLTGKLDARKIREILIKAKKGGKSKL
# Assay: qHTS profiling assay for firefly luciferase inhibitor/activator using purifed enzyme and Km concentrations of substrates (counterscreen for miR-21 project); also: nearly all actives have a fitted effect of over 55% in size;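 as to activity change, negative = inhibition: plate controls were vehicle for no effect and reference inhibitor for full effect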
# Conditions: purified FLuc, luminescence inhibition; series mostly up to 57.5 µM; activity change, negative = inhibition: at the top concentration
# In short: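 Purified P. pyralis luciferase, 10 nM final, with Km-level 10 uM D-luciferin and 10 uM ATP in 50 mM Tris acetate pH 7.5, 10 mM Mg acetate, 0.01% Tween-20, 0.05% BSA; 6-point qHTS titration about 60 µM downward; luminescence read.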
# Potency is read from the fitted curve at half-maximal effect.
Structure (SMILES),"activity change, negative = inhibition",Potency
Cc1nn(C(=O)c2c(F)cccc2F)c(C)c1S(=O)(=O)N1CCOCC1,-0.398% (inactive),–
CCN(CC)C(=O)c1sc2nc(-c3ccccc3)ccc2c1N,–,5.36 µM (active)
CC(=O)c1cnc(-c2ccccc2)s1,-17.3% (inactive),–
O=C(CCC(=O)N1CC2CCCN2c2ccccc21)NCc1ccccc1Cl (configuration not stated),-11.2% (inactive),–
Cc1cccc(N2CCN(C(=O)c3ccc4c(c3)CCN4S(=O)(=O)c3ccccc3)CC2)c1C,-1.27% (inactive),–
O=C(CN1C2CCC1CC(NC(=O)C1CC1)C2)NCc1ccccc1 (configuration not stated),-0.129% (inactive),–
Cc1cccc(N2CCN(C(=O)c3oc(=O)c4ccccc4c3-c3ccccc3)CC2)c1C,-0.455% (inactive),–
COc1ccc(-c2csc(NC3OC(=O)c4ccccc43)n2)cc1 (configuration not stated),–,6.75 µM (active)
O=C(CSC(=S)N1CCOCC1)c1ccccc1,–,3.01 µM (active)
CS(=O)(=O)c1ccc2nc(NC(=O)C3C4C=CC(C4)C3C(=O)O)sc2c1 (configuration not stated),-2.44% (inactive),–
CCOc1ccccc1CNC(=O)Nc1cn(CC(C)C)c(=O)c2ccccc12,-8.92% (inactive),–
Cc1cc(OCc2cc(C(=O)NCc3cc(C(C)C)no3)no2)cc(C)c1Cl,–,4.78 µM (active)
CCOC(=O)c1nn(-c2cccc(C)c2)cc1C(=O)c1ccccc1,–,9.53 µM (active)
COCCN(C(=O)c1ccco1)c1nnc(-c2ccc(OC)cc2)s1,–,21.3 µM (active)
O=C(NCc1ccccc1Cl)c1csc2c1CCCCC2,-13.1% (inactive),–
CCOCCCNC(=O)C(NC(=O)c1ccccc1O)c1ccccc1 (configuration not stated),-1.29% (inactive),–
CN(c1ccccc1)S(=O)(=O)c1cccc(NC(=O)Cc2ccc(Cl)cc2)c1,-14.1% (inactive),–
CC[n+]1c(C)n(-c2ccccc2)c2ccc(NC(C)=O)cc21,5.93% (inactive),–
COc1ccc(NC(=O)N2CCCn3nc(C)cc32)cc1OC,-4.67% (inactive),–
Cc1nn(CC(=O)Nc2ccc(C#N)cc2)c(C)c1[N+](=O)[O-],1.77% (inactive),–
CCN1C(=O)c2ccccc2Sc2ccc(NC(=O)Cc3ccc(OC)cc3)cc21,-6.99% (inactive),–
COc1ccc(S(=O)(=O)N2CCN(CC(=O)NCC3(N4CCOCC4)CCCCC3)CC2)cc1,7.45% (inactive),–
N/C(Cc1ccc([N+](=O)[O-])cc1)=N\OC(=O)C1CCCCC1,-3.28% (inactive),–

Structure (SMILES),"activity change, negative = inhibition",Potency
CCCn1nc(NS(=O)(=O)c2ccc(F)cc2)c2cc3ccccc3nc21,1.89% (inactive),–
COc1ccc(CCn2cc3c(c2-c2ccc(Br)cc2)c(=O)n(C)c(=O)n3C)cc1OC,-4.89% (inactive),–
CCCCN(C)CCCNC(=O)c1cc(-c2cccs2)nc2ccccc12,-1.53% (inactive),–
CCN(c1ccc(Cl)cc1)S(=O)(=O)c1nnc(NC(=O)c2ccco2)s1,-0.0682% (inactive),–
O=C(NCc1ccccc1)c1cccc(NC(=O)N2CCSc3ncccc32)c1,2.63% (inactive),–
Cc1cc(S(=O)(=O)N2CCOCC2)ccc1OCC(=O)N1CCOCC1,-0.856% (inactive),–
COc1ccc(OCCn2cc(C(=O)C3CCCCC3)c3ccccc32)cc1,2.81% (inactive),–
O=C(CCNC(=O)Cn1ccc2ccccc2c1=O)NCCC1=CCCCC1,-4.15% (inactive),–
Cc1cc2c(C)nc(N/N=C/c3ccccc3)nc2o1,–,9.53 µM (active)
CCOC(=O)c1ccc(NC2Nc3cc(C)nn3S2)cc1 (configuration not stated),-0.982% (inactive),–
COc1ccc(-c2cc3ccc(OCc4nn[nH]n4)cc3oc2=O)cc1,–,1.69 µM (active)
COc1cccc2[nH]c(C(=O)NCCc3ccccc3)cc12,–,23.9 µM (active)
COc1ccc(NC(=O)C2CCCN(S(=O)(=O)c3cccc4nonc34)C2)cc1Cl (configuration not stated),2.63% (inactive),–
CC(=O)c1cccc(NC(=O)c2cc(C)nn2-c2ccccc2)c1,-9.7% (inactive),–
Nc1c(-c2ccc(F)cc2)cnn1C1CCS(=O)(=O)C1 (configuration not stated),0.904% (inactive),–
CN(Cc1ccccc1)C(=O)c1cn(C)c2ccc(S(=O)(=O)N(C)C3CCCCC3)cc2c1=O,-2.07% (inactive),–
CC(C)CN(Cc1c(O)ccc2c(=O)c(-c3ccccc3)coc12)CC(C)C,4.11% (inactive),–
COc1cc(NC(=O)c2nn(-c3ccc(C)cc3)c(=O)c3c2c2ccccc2n3C)cc(OC)c1OC,1.45% (inactive),–
CCc1ccc(NC(=O)CN2C(=O)CSC2=O)cc1,–,10.7 µM (active)
CCC(CC)C(=O)N1CCc2cc(OC)c(OC)cc2C1COc1ccc(F)cc1 (configuration not stated),-4.53% (inactive),–
CCOC(=O)c1cc(NC(=O)c2ccc(F)cc2)c(=O)n2c1oc1ccccc12,-2.27% (inactive),–
Cc1ccccc1CNC(=O)CSc1nnc(C)c2c(C)n(-c3ccccc3)nc12,-17% (inactive),–
CC(C)NC(=O)NCCCCCCS(C)=O (configuration not stated),-2.89% (inactive),–

Structure (SMILES),"activity change, negative = inhibition",Potency
CCOc1cc2[nH]c(=O)n(Cc3ccc(C(=O)NCCN(CC)CC)cc3)c(=O)c2cc1OCC,1.65% (inactive),–
COc1cc(OC)cc(-c2nc3nc(C)c(CCC(=O)Nc4ccc(C)cc4)c(C)n3n2)c1,0.756% (inactive),–
N#Cc1c(NC(=O)C2CCCO2)sc2c1CCCCC2 (configuration not stated),–,13.5 µM (active)
CCCc1cc(=O)oc2c(C)c(OCC(=O)N3CCC(C(=O)O)CC3)ccc12,3.56% (inactive),–
O=C(NC1CC1)c1ccc(-c2ccccc2)cc1,–,16.9 µM (active)
C#CCSc1nnc(-c2sc3ccccc3c2Cl)o1,–,5.36 µM (active)
COc1cc(OC)c(N2CC(C(=O)Nc3cc(Cl)ccc3N3CCOCC3)CC2=O)cc1Cl (configuration not stated),-1.25% (inactive),–
CCOC(=O)c1cnc2c(C)cc(C)cc2c1Nc1ccc(N2CCOCC2)cc1,-12.7% (inactive),–
COc1cccc2sc(N(CCCN(C)C)C(=O)C(c3ccccc3)c3ccccc3)nc12,6.95% (inactive),–
COc1ccc(S(=O)(=O)N2CCN(c3ccc(F)cc3)CC2)cc1-c1noc(C)n1,-4.3% (inactive),–
CCN(C(=O)Cn1c(=O)nc(-c2ccccc2)c2cc(Cl)ccc21)c1cccc(C)c1,-3.93% (inactive),–
O=S(=O)(c1cccs1)N1CCN(CCOc2ccccc2)CC1,-0.715% (inactive),–
O=c1c2ccccc2ncn1CCCCOc1ccccc1F,-12.9% (inactive),–
COc1ccc(NC(=O)N2CCCC(C(=O)Nc3ccccc3OC)C2)cc1 (configuration not stated),0.703% (inactive),–
CSc1ccccc1C(=O)NCc1ccccc1,3.41% (inactive),–
CCOC(=O)c1ccc(-c2ccc(C(=O)Nc3cccnc3)o2)cc1,–,15.1 µM (active)
CCc1cccc(NC(=O)CN(C)S(=O)(=O)c2ccc3[nH]c4c(c3c2)CCCC4)c1,-18.7% (inactive),–
O=C(Nc1nc2ccc(F)cc2s1)c1nc(SCc2ccccc2F)ncc1Cl,0.507% (inactive),–
CCNC(=O)CCc1nc(-c2ccc(C)cc2)no1,-17.9% (inactive),–
Cc1cn(C)c(CC(=O)NCc2ccccc2)c1C(=O)O,-0.767% (inactive),–
O=C(CNC(=O)c1ccco1)OCC(=O)c1ccccc1,-3.69% (inactive),–
